# Laboratory results: PubChem BioAssay (EPA / NIEHS)
# Activity calls are given as the source filed them. Rule for the calls: active = hit-call score of the fitted dose curve at least 0.9, where 1 is the maximum; inactive = score below 0.9.
# Molecular target: Hepatocyte nuclear factor 6 (Homo sapiens) (UniProt Q9UBC0)
# Experiment: ATG_HNF6_CIS: Attagene CIS-FACTORIAL HepG2 Assay for human Hepatocyte Nuclear Factor 6 (HNF6) (AID 2282952)
# Conditions: HepG2 Attagene cis-factorial HNF6 reporter transcription; actives raise or lower the signal
# Protocol: ATG_CIS is a cell-based, multiplexed-readout assay that uses HepG2, a human liver cell line, with measurements taken at 24 hours after chemical dosing in a 24-well plate.ATG_HNF6_CIS is one of 52 assay component(s) measured or calculated from the ATG_CIS assay. It is designed to make measurements of mRNA induction, a form of inducible reporter, as detected with fluorescence intensity signals by Reverse transcription polymerase chain reaction (RT-PCR) and Capillary electrophoresis technology.Data from the assay component ATG_HNF6_CIS was analyzed into 1 assay endpoint. This assay endpoint, ATG_HNF6_CIS, was analyzed with bidirectional fitting relative to DMSO as the negative control and baseline of activity. Using a type of inducible reporter, measures of mRNA for gain or loss-of-signal activity can be used to understand the reporter gene at the transcription factor-level as they relate to the gene ONECUT1. Furthermore, this assay endpoint can be referred to as a primary readout, because this assay has produced multiple assay endpoints where this one serves a reporter gene function. To generalize the intended target to other relatable targets, this assay endpoint is annotated to the dna binding intended target family, where the subfamily is homeobox protein.
# Human liver HepG2 cells are transiently transfected with multiple reporter transcription units (MRTUs) in 6-well plates using FuGene 6 reagent (Roche; 3 ml FuGene/1 mg DNA). The MRTU constructs are regulated by a cis-regulating element (promoter). […] A major difference between the CIS and TRANS system is that in CIS activities of endogenous TFs are measured, whereas the TRANS assay evaluates changes in activities of exogenous, chimeric NR-Gal4 proteins. […] At the end of 24 hour incubation, total RNA was isolated using TriZol reagent (Invitrogen). The isolated RNA is then reverse-transcribed using oligo(dT) primer and Mo-MLV reverse transcriptase (Invitrogen) with DNAse I (Ambion) treatment for 30 min. The one-tenth of the produced cDNA was amplified by PCR using Taq DNA polymerase (Invitrogen) and two reporter sequence-specific primers. The PCR products were fluorescently labeled by primer extension with 6-arboxyfluorescein (6-FAM) 5'-labeled reporter sequence-specific primer (2 min at 95 C, 20 s at 68 C and 10 min at 72 C) and these products were digested with 5U of HpaI (New England Biolabs) for 2h at 37 C. The fragments were purified using Qiaquick PCR columns (Qiagen), analyzed on an ABI 3130xL genetic analyzer (Applied Biosystems) with peak positions identified by using a set of X-rhodamine (ROX)-labeled MapMarker1000 molecular weight standards (BioVentures). The raw capillary electrophoresis data was processed using Attagraph software (Attagene).
# Chain of Hepatocyte nuclear factor 6 (Homo sapiens) (Q9UBC0 whole entry, looked up): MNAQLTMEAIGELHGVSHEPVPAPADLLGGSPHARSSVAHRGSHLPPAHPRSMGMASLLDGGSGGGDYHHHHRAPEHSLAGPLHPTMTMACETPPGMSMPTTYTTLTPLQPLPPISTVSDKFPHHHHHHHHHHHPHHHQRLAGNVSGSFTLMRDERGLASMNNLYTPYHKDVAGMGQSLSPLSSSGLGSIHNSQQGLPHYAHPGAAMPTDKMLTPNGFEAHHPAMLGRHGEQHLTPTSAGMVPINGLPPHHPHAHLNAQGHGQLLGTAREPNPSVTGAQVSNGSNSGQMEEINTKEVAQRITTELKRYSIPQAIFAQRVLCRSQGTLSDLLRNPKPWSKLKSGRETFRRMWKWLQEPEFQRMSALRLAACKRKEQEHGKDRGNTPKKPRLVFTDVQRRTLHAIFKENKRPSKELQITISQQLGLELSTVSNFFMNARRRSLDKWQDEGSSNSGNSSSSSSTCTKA
row,SMILES,outcome
1,CC(Cl)COP(=O)(OCC(C)Cl)OCC(C)Cl (stereo not given),inactive
2,CCCCCCOC(=O)CCCCC(=O)OCCCCCC,inactive
3,CCCCOCC(C)O (stereo not given),inactive
4,CC(C)CCOCc1ccccc1,inactive
5,NC(=O)Nc1ccccc1,inactive
6,CCOC(=O)C1=NN(c2ccc(Cl)cc2Cl)C(C)(C(=O)OCC)C1 (stereo not given),inactive
7,CCCCc1ccc(Cl)cc1,inactive
8,[Cl][Eu]([Cl])[Cl],inactive
9,C=CCCCCCCCCO,inactive
10,Nc1ccc(C(=O)OCCCOC(=O)c2ccc(N)cc2)cc1,inactive
11,CCNc1nc(NC(C)(C)C)nc(OC)n1,inactive
12,CCC(C)c1ccccc1 (stereo not given),inactive
13,C=C1C[C@H]2[C@@H]3C=C(C)C4=CC(=O)CC[C@]4(C)[C@H]3CC[C@]2(C)[C@@]1(OC(C)=O)C(C)=O,inactive
14,COC(=O)C=Cc1ccccc1,inactive
15,CCCCCCCO,inactive
16,CCC[Si](OC)(OC)OC,inactive
17,O=c1c(O)c(-c2ccc(O)cc2O)oc2cc(O)cc(O)c12,inactive
18,O=C(Oc1ccccc1)c1ccccc1O,inactive
19,COc1nccnc1CC(C)C,inactive
20,CCCCCCCOC(=O)c1ccc(O)cc1,inactive

row,SMILES,outcome
1,Nc1ncnc2nc[nH]c12,inactive
2,CCCCCCCCCCCC(=O)N(C)CC(=O)O,inactive
3,Cn1ccnc1,inactive
4,Fc1ccc(Br)cc1,inactive
5,CCCCNS(=O)(=O)c1ccc(C)cc1,inactive
6,O=C1CCCCCCCCCCCN1,inactive
7,C=C(C)C1CC=C(C)CC1 (stereo not given),inactive
8,CC1=CCC(C(C)C)C=C1 (stereo not given),inactive
9,CC1CC(=O)CC(C)(C)C1 (stereo not given),inactive
10,COC(=O)c1ccccc1C,inactive
11,C1CCSC1,inactive
12,CC(=O)OC(C)c1ccccc1 (stereo not given),inactive
13,Cc1ccc(C)c(OCCCC(C)(C)C(=O)O)c1,inactive
14,COc1cc(C)ccc1O,inactive
15,CC(=O)OCC=C(C)C,inactive
16,N#CC1(N)CCCCC1,inactive
17,CCOC(=O)C1=NOC(c2ccccc2)(c2ccccc2)C1,inactive
18,CCC(C)C(=O)OCCc1ccccc1 (stereo not given),inactive
19,CCCC1CCCC(=O)O1 (stereo not given),inactive
20,CCCCC1C(=O)N(c2ccccc2)N(c2ccccc2)C1=O,inactive
